Compound activity deposited in PubChem by National Center for Advancing Translational Sciences (NCATS).
Gal4-VP16 FLuc: inhibits Gal4-VP16 luciferase reporter, ROR gamma counter-screen. actives 3.5% (n = 310,000). Drosophila S2 Gal4-VP16 UAS-luciferase, luminescence, 20 h. AID 2546. Potency, µM (doses to about 53.6 µM), inactives show at the highest dose activity, negative = inhibition, most hits filed as inhibitors;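 note: Gal4-VP16 expression switched on by copper sulfate through the metallothionein promoter; nearly all actives have a fitted effect of over 50% in size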
RORgamma inh: blocks mouse ROR gamma transcriptional activity; P51450; Drosophila S2 Gal4-RORgamma UAS-luciferase reporter, 20 h; Potency, µM (highest dose often 53.6 µM), inactives show at the top dose activity change, negative = inhibition, actives largely listed as inhibitors; actives 5.4% (n = 310,000); AID 2551; note: nearly all actives have a fitted effect of over 60% in size
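Drosophila S2 cells stably expressing Gal4-DBD/mouse RORγ fusion under metallothionein promoter plus UAS-luciferase; compound 1 h, then 700 uM CuSO4 induction for 20 h at ambient temperature; inhibition read as reduced luminescence.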
DT40 TDP1 CPT: DT40-hTDP1 cell growth loss with CPT. Potency, µM (doses to about 46.2 µM), for inactives: top-dose activity change, negative = growth inhibition, actives largely listed as inhibitors. actives 12% (n = 420,000). chicken DT40 Tdp1-/-;hTDP1 cells + 20 nM CPT, ATP luminescence, 48 h; note: nearly all actives have a fitted effect of over 55% in size
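Chicken DT40 Tdp1-/- cells complemented with human TDP1, 400 cells/well, exposed to compounds plus 20 nM camptothecin for at least 48 h at 37 C; viability read as ATP content by CellTiter-Glo luminescence.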
ELG1 DNA repair: inhibitors of ELG1-dependent DNA repair in HEK293T cells | HEK293T ELG1-luciferase reporter, luminescence, 16 h; DNA damage induced by 5-fluorouridine | Potency, µM (highest dose often 46.1 µM), for inactives: at the highest dose activity change, negative = inhibition, most hits filed as inhibitors | actives 2.3% (n = 330,000) | AID 504467; note: nearly all actives have a fitted effect of over 55% in size
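Reporter activity after DNA damage by 5-fluorouridine is monitored. Compound-treated cells incubate 16 hr at 37 °C, then ONE-Glo is added for 30 min before luminescence reading.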
TDP1 cell noCPT: qHTS for Inhibitors of human tyrosyl-DNA phosphodiesterase 1 (TDP1): qHTS in cells in absence of CPT; Potency, µM (highest dose often 46.2 µM), without a hit: at the top dose activity change, negative = growth inhibition, usual class: inhibitors; actives 15% (n = 420,000); AID 686978, 2013; DT40 Tdp1-/- hTDP1 cells, no CPT, ATP luminescence, 48 h; note: nearly all actives have a fitted effect of over 55% in size
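Stably hTDP1-transfected Tdp1-null chicken DT40 cells were treated with library compounds minus camptothecin and grown for at least 48 hr at 37 °C, after which cellular ATP was quantified by luminescence.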
12-LOX inh: ALOX12 (human) lipoxygenase inhibition; purified 12hLO, xylenol orange hydroperoxide absorbance; Potency, µM (series often up to 108 µM), for the others: at the highest dose activity change, negative = inhibition, hits mostly inhibitors; actives 1.1% (n = 580,000)
Target sequence (P18054 whole entry, looked up): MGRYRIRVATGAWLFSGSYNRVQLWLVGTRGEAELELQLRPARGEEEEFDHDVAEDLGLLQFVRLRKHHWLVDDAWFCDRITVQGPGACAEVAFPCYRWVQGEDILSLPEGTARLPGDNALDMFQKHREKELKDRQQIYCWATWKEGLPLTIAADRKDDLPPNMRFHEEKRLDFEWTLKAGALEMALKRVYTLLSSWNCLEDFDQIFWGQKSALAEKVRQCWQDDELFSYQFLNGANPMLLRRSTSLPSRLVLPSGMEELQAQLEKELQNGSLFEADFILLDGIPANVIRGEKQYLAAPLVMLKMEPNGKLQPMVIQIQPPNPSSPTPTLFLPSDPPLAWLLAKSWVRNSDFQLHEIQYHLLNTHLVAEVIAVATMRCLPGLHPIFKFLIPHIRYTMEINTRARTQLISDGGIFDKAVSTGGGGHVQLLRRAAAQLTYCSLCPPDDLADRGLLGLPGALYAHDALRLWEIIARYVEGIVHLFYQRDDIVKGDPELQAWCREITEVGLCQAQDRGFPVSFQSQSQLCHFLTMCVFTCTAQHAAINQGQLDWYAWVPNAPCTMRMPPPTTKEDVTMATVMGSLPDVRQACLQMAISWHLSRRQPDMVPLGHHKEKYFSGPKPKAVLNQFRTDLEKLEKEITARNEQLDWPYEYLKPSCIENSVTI
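Purified human 12hLO at 150 nM in 25 mM Hepes, 0.01% Triton X-100, pH 7.0, preincubated 15 min at room temperature with compound. Reaction started with 40 uM arachidonic acid, 30 min at room temperature. Hydroperoxide measured by Fe-xylenol orange, 573/405 nm absorbance ratio.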
* marks the source's active call; other numbers are inactive results; ? = inconclusive; · = not tested or not shown; [ ] = remark or other dose. Rows were chosen to be rich in hits. Some 15% of all compounds tested hit in one or more screens of this group. Calls come from the whole dose curve; as a rule, active = well fitted curve in the direction sought with a large enough effect; inconclusive = small, poorly fitted or top-dose-only effect, or another doubt; inactive = no such curve, though single readings can be large; an effect the other way counts as inactive or inconclusive. % is set by controls: 0 for no effect and ±100 for the full control effect; potency is the fitted concentration of half-maximal effect.

SMILES	Gal4-VP16 FLuc	RORgamma inh	DT40 TDP1 CPT	ELG1 DNA repair	TDP1 cell noCPT	12-LOX inh
COc1ccc(NC(=O)Nc2cc(C)ccc2OC)cc1	-18.1%	5.0%	-17.0%	?	-16.8%	-1.7%
Cc1cc(NCCCCCCCNc2cc(C)nc3cc([N+](=O)[O-])ccc23)c2ccc([N+](=O)[O-])cc2n1	·	·	1.64µM*	·	1.3µM*	?
O=C(O)c1ccc(COc2ccc3ccccc3c2)o1	16.7%	13.5%	0.8%	?	-10.3%	-5.5%
CC(C)(C)CC(C)(C)SSc1n[nH]c(=S)s1	·	·	?	·	?	35.5µM*
CC(c1ccccc1)N1CCC(CNC(=S)Nc2cccc(Cl)c2)C1 (centres undefined)	?	10µM*	?	2.1%	?	?
O=C(CN1CCN(S(=O)(=O)c2ccc(Cl)cc2)CC1)c1ccc(O)c(O)c1	-7.5%	3.2%	11.6µM*	-3.0%	8.2µM*	·
CC(C)(C)OC(=O)N1CC=C2C(C#N)=C(N)C(C#N)(C#N)C(c3cccs3)C2C1 (centres undefined)	?	-99.4%	?	-22.3%	23.1µM*	-17.6%
C/C(=N\NC(=O)c1ccccc1[N+](=O)[O-])c1c(O)cc(C)oc1=O	6.31µM*	3.16µM*	?	8.6%	?	2.1%
O=C(COc1ncnc2ccccc12)Nc1cccc(S(=O)(=O)N2CCOCC2)c1	3.6%	33.9%	6.0%	?	2.4%	9.6%
CCOc1ccccc1N(C)C(=O)c1cc2c(=O)n(CC)c3ccccc3c2s1	-1.3%	28.6%	20.6µM*	?	20.6µM*	-40.2%
Cc1cc(NC(=O)CSc2nc3sc(C)c(C)c3c(=O)n2C2CCCC2)no1	-1.7%	-4.0%	9.2µM*	?	-28.8%	24.8%
Cc1ccc(NC(=O)c2ncn(CCCN3CCN(c4ncccn4)CC3)n2)cc1C	·	·	?	·	?	-2.5%
COc1ccc(Cn2c(=O)sc3ccccc3c2=O)cc1	-6.5%	10.1%	1.4%	7.4%	-22.8%	0.8%
O=C1c2ccccc2S(=O)(=O)c2cc(N3CCN(C(=O)c4ccccc4)CC3)ccc21	·	·	14.6µM*	·	20.6µM*	-1.1%
CCSc1nc2c(c(=O)[nH]c(=O)n2C)n1Cc1ccc(Cl)cc1	-7.3%	0.0%	?	?	?	2.4%
CCSc1cnn(-c2ccccc2)c(=O)c1SCC	15.5%	?	6.8%	-5.4%	-10.1%	9.2%
Cc1ccc(Nc2c([N+](=O)[O-])ccc3c2=NC2(CCCCC2)N=3)cc1	-15.5%	7.94µM*	16.4µM*	9.9%	23.1µM*	10.0%
O=C(COC(=O)/C=C/c1cn(-c2ccccc2)nc1-c1ccc2c(c1)OCCO2)NC1CCS(=O)(=O)C1 (centres undefined)	-2.1%	?	?	18.3µM*	20.6µM*	10.9%
COc1ccc(S(=O)(=O)N2CCCCCC2)cc1NC(=O)c1c2c(nc3ccccc13)CCN(Cc1ccccc1)C2	-14.2%	33.4%	16.4µM*	?	?	-14.7%
O=C(CCNC(=O)c1ccccc1Cl)Nc1nc(-c2ccccc2Cl)cs1	13.8%	?	?	?	18.4µM*	?
O=C(CCN1C(=O)C2C3CC(C(Br)C3Br)C2C1=O)OCC(=O)c1ccc([N+](=O)[O-])cc1 (centres undefined)	·	·	·	·	·	5.2%
COc1ccccc1CCNC(=O)C(=O)NCc1n[nH]c(=O)c2ccccc12	·	·	·	·	·	-1.1%
O=C(C=Cc1ccc2c(c1)OCO2)c1ccccc1	·	·	?	·	16.4µM*	-4.5%
CCOC(=O)C1=C(C)N(Cc2ccccc2)C(=O)NC1c1ccc(OC)cc1 (centres undefined)	7.2%	?	-17.4%	?	-19.5%	-12.0%
CCc1nc(-c2c3n(c(=O)n(Cc4cc(F)ccc4F)c2=O)CCCCC3)no1	·	·	·	·	·	6.4%
SMILES	Gal4-VP16 FLuc	RORgamma inh	DT40 TDP1 CPT	ELG1 DNA repair	TDP1 cell noCPT	12-LOX inh
CC(C)CCn1c(SCc2ccc(Cl)cc2)nc2c1c(=O)[nH]c(=O)n2C	-11.7%	25.1%	16.4µM*	6.2%	18.4µM*	?
CCn1c(NC(=O)/C=C/c2ccc(F)cc2)nc2ccccc21	?	1.26µM*	?	?	23.1µM*	4.7%
CC(C)(C)c1ccc(/C=N/OCC(=O)N2CCC(Cc3ccccc3)CC2)cc1	·	·	·	·	·	-25.2%
CCCCCCSc1nc2c(c(=O)[nH]c(=O)n2C)n1CC(O)COc1ccc(Cl)cc1 (centres undefined)	·	·	·	·	·	-29.1%
COc1ccc(C(C#N)=Cc2ccc(NC(C)=O)cc2)cc1	·	·	-1.9%	·	-26.2%	-23.8%
CCCc1nnc(C[C@@H]2C[C@@H](C(C)C)[C@H](CNc3cccnc3)C=C2C)o1	·	·	·	·	·	111.5%[176 µM]
COc1ccc(Nc2ncnc3c2cnn3-c2cc(Cl)ccc2C)cc1OC	·	·	20.6µM*	·	?	-29.2%
Cc1cc(C)c(C)c(Cn2c(CO)nc3ccccc32)c1C	?	2µM*	?	?	?	-5.1%
Cc1cn2nc(C(=O)NCc3ccco3)cc2c(=O)[nH]1	·	·	·	·	·	30.5%
Cc1cccc(NC(=O)Cn2c(=O)oc3ccccc32)c1	12.2%	16.1%	?	?	?	-20.2%
COc1ccc(Br)cc1/C=N/NC(=O)C[n+]1ccccc1	-2.2%	0.7%	18.4µM*	-21.8%	13µM*	30.1%
O=C1CCCc2c1cc(C(=O)NC1CCCCC1)c(=O)n2-c1ccc(C(F)(F)F)cc1	·	·	·	·	·	-21.0%
C=CCOc1ccc(/C=N/NC(=O)c2c(C)nc3ccc(Cl)cn23)cc1	10µM*	2.24µM*	24.0%	-0.5%	?	0.8%
COc1cc2c(c(OC)c1)C(c1ccc(Cl)cc1)C1=C(CCCC1=O)N2 (centres undefined)	·	·	·	·	·	-23.2%
CCn1cnc2c1c(=O)n(CC(=O)NC(=O)NCc1ccccc1)c(=O)n2Cc1ccccc1	·	·	·	·	·	-3.4%
CC(=O)c1ccc(N2CCN(C(=S)Nc3ccccc3)CC2)cc1	-25.3%	?	?	-4.2%	20.6µM*	0.0%
C=COCCCNc1ncnc2sc(-c3ccccc3)cc12	?	1.7%	16.4µM*	?	14.6µM*	0.0%
COC1C(=O)N(C2CCN(S(=O)(=O)Cc3ccccc3F)CC2)C12CCOCC2 (centres undefined)	·	·	·	·	·	37.3%
CC(C)COc1ccc(C(=O)N2CCCCC2CCN2CCCCCC2)cc1 (centres undefined)	·	·	·	·	·	7.08µM*
O=C(NC(=S)N(CCO)Cc1ccccc1)c1ccc(S(=O)(=O)N2CCCC2)cc1	4.47µM*	2.24µM*	?	-7.8%	?	0.3%
N#Cc1nc(-c2ccc(S(=O)(=O)N3CCCCC3)cc2)oc1NCCN1CCOCC1	·	·	·	·	·	-9.0%
COc1ccc(-c2csc3nc(-c4cccnc4)nc(N4CCC(C(N)=O)CC4)c23)cc1OC	-18.8%	-38.4%	?	-13.2%	?	?
